Results filed as inconclusive are left out. The source made the active and inactive calls. Calls follow the shape of the dose curve; as a rule, active = well fitted inhibition curve with a large enough effect in the signal ratio in the repeat runs (not every such curve was filed as active); inconclusive = weak or mixed curves; inactive = flat fitted curve, though single readings scatter; the % refers to the signal ratio.
The molecules below were run against Progesterone receptor (Homo sapiens) (UniProt P06401) (assay: qHTS assay to identify small molecule antagonists of the progesterone receptor (PR) signaling pathway (AID 1346795)). Settings: PR-UAS-bla HEK293T, beta-lactamase FRET ratio, 16 h; series mostly up to 92.4 µM; activity change, negative = inhibition: at the top concentration.
Sequence of Progesterone receptor (Homo sapiens) (P06401 whole entry, looked up): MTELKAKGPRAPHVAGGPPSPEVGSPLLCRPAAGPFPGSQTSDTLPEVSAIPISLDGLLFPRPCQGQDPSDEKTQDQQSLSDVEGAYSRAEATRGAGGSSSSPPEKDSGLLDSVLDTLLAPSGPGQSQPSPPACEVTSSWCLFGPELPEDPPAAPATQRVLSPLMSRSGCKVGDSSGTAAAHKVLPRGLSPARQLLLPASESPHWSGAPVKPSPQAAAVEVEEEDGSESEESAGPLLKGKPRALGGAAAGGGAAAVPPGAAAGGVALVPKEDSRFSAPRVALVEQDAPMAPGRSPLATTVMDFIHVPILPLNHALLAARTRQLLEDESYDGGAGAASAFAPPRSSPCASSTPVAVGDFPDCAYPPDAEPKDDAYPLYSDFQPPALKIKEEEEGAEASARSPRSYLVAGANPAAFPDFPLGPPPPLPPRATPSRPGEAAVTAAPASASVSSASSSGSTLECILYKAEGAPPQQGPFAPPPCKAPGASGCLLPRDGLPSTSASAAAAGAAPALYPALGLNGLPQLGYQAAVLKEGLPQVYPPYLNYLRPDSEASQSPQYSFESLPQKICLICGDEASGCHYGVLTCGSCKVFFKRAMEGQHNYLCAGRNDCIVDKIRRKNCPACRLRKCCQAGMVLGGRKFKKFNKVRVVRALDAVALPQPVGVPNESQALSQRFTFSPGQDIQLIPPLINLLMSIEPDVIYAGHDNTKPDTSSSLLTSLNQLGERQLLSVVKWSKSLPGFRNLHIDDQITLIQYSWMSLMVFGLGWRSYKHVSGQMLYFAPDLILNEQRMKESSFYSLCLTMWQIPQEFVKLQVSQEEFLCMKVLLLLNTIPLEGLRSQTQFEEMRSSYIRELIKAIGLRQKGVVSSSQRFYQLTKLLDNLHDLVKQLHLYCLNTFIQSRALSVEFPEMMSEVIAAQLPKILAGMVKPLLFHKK
Source text: National Center for Advancing Translational Sciences [NCATS]
NIH Chemical Genomics Center [NCGC]
U.S. Environmental Protection Agency [EPA]
National Institutes of Environmental Health Sciences [NIEHS]
National Toxicology Program [NTP]
U.S. Food and Drug Administration [FDA]
Progesterone receptor (PR), a nuclear hormone receptor, plays an important role in development, metabolic homeostasis and reproduction. […] Endocrine disrupting chemicals (EDCs) and their interactions with steroid hormone receptors like PR causes disruption of normal endocrine function. To identify the compounds that inhibit PR signaling, a PR-UAS-bla GripTite cell line i.e. PR-UAS-bla HEK293T (Invitrogen, Carlsbad, CA, USA) containing a beta-lactamase reporter gene under the control of an Upstream Activator Sequence (UAS) was used to screen Tox21 10K compound library.
Tox21 Assay Protocol Summary:
PR-UAS-bla HEK293T cells were dispensed at 3,000 cells/4 uL of assay medium containing 2% charcoal stripped FBS per well into black wall/clear-bottom 1536-well plates using a Multidrop Combi (ThermoFisher Scientific, Waltham, MA) dispenser. After the assay plates were incubated at a 37C and 5% CO2 for 6 hr, 23 nL of compounds dissolved in DMSO, positive controls or DMSO only was transferred to the assay plate by a Pintool station (Kalypsys, San Diego, CA), followed by addition of 1 uL (1nM as final concentration) of Promegestone (R5020) in assay medium using a BioRAPTR FRD (Flying Reagent Dispenser, Aurora Discovery, San Diego, CA). The plates were incubated at 37C and 5% CO2 for 16 hr. Then 1 uL of LiveBLAzer B/G FRET substrate was added using a FRD. After the plates were incubated at room temperature for 2 hours, fluorescence intensity was measured by an Envision plate reader (PerkinElmer, Shelton, CT).
In the case of `CC(=O)OCC[N+](C)(C)C`, the “activity change, negative = inhibition” value was 5.38% [at 42.5 µM] (inactive).
In the case of `CC(C)COCC(CN(Cc1ccccc1)c1ccccc1)N1CCCC1` (stereo not given), the Potency was 29.8 µM (active).
`Cc1cc(O)c(C)c(C)c1O` was tested, and the “activity change, negative = inhibition” value was 2.04% [at 42.5 µM] (inactive).
With `Cc1c(C)c2c(c(C)c1OC(=O)CCC(=O)OCCO)CC[C@@](C)(CCC[C@H](C)CCC[C@H](C)CCCC(C)C)O2` the Potency was 26.6 µM (active).
`Cc1[nH]cnc1CN1CCc2c(c3ccccc3n2C)C1=O` was tested, and the “activity change, negative = inhibition” value was -0.131% [at 42.5 µM] (inactive).
For `Brc1cc(Br)c(Oc2cc(Br)c(Br)cc2Br)cc1Br`, the “activity change, negative = inhibition” value was -21% [at 42.5 µM] (inactive).
In the case of `CC(=O)NC1(c2cccc(F)c2)CCN(CC[C@@]2(c3ccc(Cl)c(Cl)c3)CN(c3ccccc3)C(=O)CO2)CC1`, the Potency was 48.7 µM (active).
`CCOC(=O)/C=C/C(=O)OCC` was tested, and the “activity change, negative = inhibition” value was 11% (inactive).
`CC(=O)N/N=C/c1ccc([N+](=O)[O-])o1` was tested, and the “activity change, negative = inhibition” value was 0.0479% [at 42.5 µM] (inactive).
In the case of `CCOc1ccccc1O[C@H](c1ccccc1)[C@H]1CNCCO1`, the “activity change, negative = inhibition” value was -7.55% [at 42.5 µM] (inactive).
With `C=Cc1ccc(S(=O)(=O)O)cc1` the “activity change, negative = inhibition” value was 4.15% (inactive).
For `C=C(C)C(=O)OCCOCCOC(=O)C(=C)C`, the “activity change, negative = inhibition” value was 8.15% (inactive).
`C[C@]12CC[C@@H]3c4ccc(O)cc4CC[C@H]3[C@@H]1CC[C@@H]2OC(=O)CCC1CCCC1` was tested, and the Potency was 0.386 µM (active).
In the case of `CC(C)(O)c1ccc(CNC(=O)c2cccnc2Oc2ccc3nonc3c2)cc1`, the “activity change, negative = inhibition” value was -20.8% (inactive).
`Oc1c(I)cc(I)c2cccnc12` was tested, and the Potency was 7.5 µM (active).
In the case of `COc1ccccc1N1CCN(CCCCNC(=O)c2ccc(-c3ccc(C(C)=O)cc3)cc2)CC1`, the “activity change, negative = inhibition” value was 0.969% [at 42.5 µM] (inactive).
For `O=C(O)c1ccc(OCCCOc2ccc(C(=O)O)cc2)cc1`, the “activity change, negative = inhibition” value was 0.526% [at 42.5 µM] (inactive).
In the case of `NC(=O)c1ccncc1`, the “activity change, negative = inhibition” value was 3.96% (inactive).
In the case of `O=C1C(=O)c2ccccc2C(O)=C1C1CCC(c2ccc(Cl)cc2)CC1` (stereo not given), the “activity change, negative = inhibition” value was -15.6% [at 42.5 µM] (inactive).
With `C[C@@H](CN(C)C)CN1c2ccccc2Sc2ccccc21` the Potency was 26.6 µM (active).
`CCOC(=O)C1=C(C)NC(C)=C(C(=O)OC)C1c1cccc(Cl)c1Cl` (stereo not given) was tested, and the Potency was 3.76 µM (active).
For `CCC(=O)C1CC(C(C)C)CC=C1C` (stereo not given), the “activity change, negative = inhibition” value was 4.04% (inactive).
`CC(C)=CCC1C(=O)N(c2ccccc2)N(c2ccccc2)C1=O` was tested, and the “activity change, negative = inhibition” value was -9.97% [at 42.5 µM] (inactive).
For `CC(C)C(O)(c1ccc(OC(F)(F)F)cc1)c1cncnc1` (stereo not given), the Potency was 30.5 µM (active).
In the case of `CC/C=C1/OC(=O)c2ccccc21`, the “activity change, negative = inhibition” value was -7.17% (inactive).
For `O=C1CCCCCCCCCCOCCCCO1`, the “activity change, negative = inhibition” value was 0.293% (inactive).
With `C1C[C@@H]2[C@H]3CC[C@H](C3)[C@@H]2C1` the “activity change, negative = inhibition” value was 1.77% (inactive).
In the case of `O=C1c2ccccc2C(=O)C1(O)O`, the “activity change, negative = inhibition” value was 11.9% (inactive).
In the case of `FC(F)(F)c1ccccc1Cl`, the “activity change, negative = inhibition” value was 3.9% (inactive).
`CCC(OCCCOC)OC(C)=O` (stereo not given) was tested, and the “activity change, negative = inhibition” value was 7.53% (inactive).
`CN1CC(=O)N2[C@H](c3ccc4c(c3)OCO4)c3[nH]c4ccccc4c3C[C@@H]2C1=O` was tested, and the “activity change, negative = inhibition” value was 10.6% [at 42.5 µM] (inactive).
`C=C(C)C(=O)OCCCCCCCCCCCCC` was tested, and the “activity change, negative = inhibition” value was 5.67% (inactive).
For `NCCNCCO`, the “activity change, negative = inhibition” value was -0.0389% (inactive).
In the case of `C1COC1`, the “activity change, negative = inhibition” value was 6.2% (inactive).
For `C[C@H]1C[C@H](O)c2ccsc2S1(=O)=O`, the “activity change, negative = inhibition” value was 3.77% [at 42.5 µM] (inactive).
`O=[N+]([O-])c1ccc(Nc2ccc(Nc3ccccc3)c(S(=O)(=O)O)c2)c([N+](=O)[O-])c1` was tested, and the “activity change, negative = inhibition” value was 14% (inactive).
`CC(=O)Nc1cc(S(=O)(=O)O)cc2cc(S(=O)(=O)O)c(N=Nc3ccccc3)c(O)c12` was tested, and the “activity change, negative = inhibition” value was 11.5% (inactive).
`O=C(OC(=O)c1ccccc1)c1ccccc1` was tested, and the “activity change, negative = inhibition” value was 7.53% (inactive).
With `O=c1[nH]ncc2ccccc12` the “activity change, negative = inhibition” value was 3.27% (inactive).
In the case of `O=C(OCC(O)CO)c1ccccc1Nc1ccnc2cc(Cl)ccc12` (stereo not given), the Potency was 21.1 µM (active).
% is scaled to controls: 0 for no effect and ±100 for the full control effect; potency is read from the fitted curve at half-maximal effect.
